Values without a mark were called inactive.

This assay is described as follows: growth effects on S. cerevisiae YJM789 – YJM789 clinical isolate, OD600, 24 h, basal, primary screen (AID 1089).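 Also: growth of clinical yeast isolate S. cerevisiae YJM 789 seeded 1000 cells per well; test concentration not given here.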 The settings on record: higher = more signal, called active from +8 up or from −8 down.
Take `C=C[C@@H](OC)[C@H](OC(=O)Nc1ccc(OC)cc1)c1ccc(O)c(F)c1`: the z-score is -1.48.

As to `C=CCC(OC(C)=O)[C@@H]1[C@@H](N(Cc2ccc(-c3cccc(C(F)(F)F)c3)o2)C(=O)c2ccc(-c3ccccc3)cc2)c2cc(OCCCO)ccc2N1C(=O)Cc1ccc2ccccc2c1` (stereo partly specified), the z-score is 0.955.

As to `CCOC(=O)C1=C[C@@H](c2ccccc2)N(S(=O)(=O)c2ccc(C)cc2)[C@H]1c1ccc(OC)cc1`, the z-score is -1.13.

On to `CS(=O)(=O)CCOC(=O)C1=CC(CCCO)=CC(c2ccc(CN3CCCC3)cc2)N(Cc2sc3ccccc3c2Cl)C=C1C(=O)OCCS(C)(=O)=O` (stereo unspecified), for which the z-score was -0.381.

As to `CCOC(=O)C[C@H]1[C@H](OC(=O)Cc2ccc3c(c2)OCO3)[C@@H](NC(=O)c2ccc3ccccc3n2)c2cc(OCCCO)ccc2N1C(=O)c1ccc2ccccc2n1`, the z-score is -2.47.

On to `C=CCC(OC(C)=O)[C@@H]1[C@@H](N(Cc2ccc(-c3ccccc3)cc2)C(=O)c2ccc(-c3ccccc3)cc2)c2cc(OCCCO)ccc2N1C(=O)c1ccc2ccccc2c1` (stereo partly specified), for which the z-score is -0.737.

With `Cc1ccc(NN2C(C(O)c3c(F)cccc3Cl)C=CC3C(=O)N(C4CCCCC4)C(=O)C32)cc1` (stereo unspecified), the z-score is -0.58.

As to `CN(C)C(=O)[C@]1(Cc2ccccc2CN=[N+]=[N-])N=C(c2ccc(OCCCO)cc2)O[C@@H]1c1ccccc1`, the z-score is -0.545.

On to `Cc1ccc(S[C@]2(C(=O)O)CC(=O)N(C3CCCCC3)[C@@H]2c2ccc(CO)cc2I)cc1`, for which the z-score is -0.693.

Turning to `CCOC(=O)C[C@H]1[C@H](OC(=O)c2cc3ccccc3oc2=O)[C@@H](NC(=O)CC(C)C)c2cc(OCCCO)ccc2N1C(=O)c1ccc2ccccc2n1`, the z-score is 0.475.

As for `CCOC(=O)C[C@H]1[C@H](OC(=O)c2ccc(-c3ccccc3)cc2)[C@@H](NC(=O)CC(C)C)c2cc(OCCCO)ccc2N1C(=O)c1ccc2ccccc2n1`, the z-score is -1.13.

In the case of `CCOC(=O)C[C@H]1[C@H](OC(=O)c2ccc(C(=O)c3ccccc3)cc2)[C@@H](NC(=O)c2ccc3ccccc3n2)c2cc(OCCCO)ccc2N1C(=O)Cc1ccc(OC)cc1`, the z-score was 1.

As for `COc1ccc([Si](C)(C)[C@@H]2[C@@H](CC(=O)N(CCO)Cc3ccccc3)O[C@]3(C(=O)N(Cc4cccc(N5CCCCC5=O)c4)c4ccccc43)[C@H]2C)cc1`, the z-score was 1.42.

Consider `COC(=O)[C@]1(CCS(=O)(=O)c2ccccc2)N=C(c2ccc(OCCCO)cc2)O[C@@H]1c1ccccc1N=[N+]=[N-]`, for which the z-score is 0.764.

As for `COC(=O)[C@@]1(Cc2ccccc2)[C@H]2c3cc(C(=O)N4CCCC4)n(CCc4ccccn4)c3C[C@H]2CN1C(=O)c1ccccc1`, the z-score is -0.789.

Take `CCCN1C(=O)[C@@]2(Cc3ccccc31)N=C(c1ccc(OCCCO)cc1)O[C@H]2c1ccccc1`: the z-score is -0.306.

Regarding `COC(=O)[C@@]1(Cc2ccc(F)cc2)[C@H]2c3cc(C(=O)N(C)C)n(Cc4ccc(OC(F)(F)F)cc4)c3C[C@H]2CN1C(=O)c1ccccc1`, the z-score was 0.784.

For the molecule `CC(=O)N1CC2(CC2)CC1c1ccccc1` (stereo unspecified), the z-score is -0.999.

For the molecule `CC(C)[Si](C#CCCCC#N)(O[C@H](c1ccccc1)c1cn(Cc2ccccc2)nn1)C(C)C`, the z-score is -1.45.

With `COCCOC(=O)N1C(=O)[C@@]2(c3cc(C#CC4(O)CCCCCC4)ccc31)[C@H](c1ccc(O)cc1)N1[C@H](c3ccccc3)[C@H](c3ccccc3)OC(=O)[C@H]1[C@@H]2C(=O)N1CCN(c2ncccn2)CC1`, the z-score is 0.12.

With `CC1=C2[C@@H](CCc3ccccc3)OB(O)C[C@@H]2[C@@H]2C(=O)N(Cc3ccccc3)C(=O)[C@@H]2C1`, the z-score is -0.763.

Turning to `CCOC(=O)C[C@H]1[C@H](OC(=O)Cc2ccc3c(c2)OCO3)[C@@H](NC(=O)C2CCCCC2)c2cc(OCCCO)ccc2N1C(=O)c1ccccc1`, the z-score is 0.193.

In the case of `COCCCNC(=O)[C@@]1(CCC(=O)OC(C)(C)C)N=C(c2ccc(OCCCO)cc2)O[C@H]1c1ccccc1N=[N+]=[N-]`, the z-score is -0.197.

Turning to `[N-]=[N+]=Nc1ccccc1C[C@]1(C(=O)NCC(O)CO)COC(c2ccc(OCCCO)cc2)=N1` (stereo partly specified), the z-score is 0.887.

As for `CCCC[C@@H](O)C1=C(COC)C[C@H]2C(=O)N(C)C(=O)[C@H]2[C@H]1CO`, the z-score was -2.33.

Regarding `CCCCCCc1nc(Cc2cc(OC)c(OC)c(OC)c2)cc2c1[Si](C(C)C)(C(C)C)OC2`, the z-score is 0.654.

The values above are taken from PubChem BioAssay.
